This is an account of results in PubChem BioAssay AID1850 (Southern Research Specialized Biocontainment Screening …, 2009).

Several values for one entry are separate records, joined by “and”; a condition that tells them apart may be missing. Equal values may be shown once. Screen size: about 310,000 compounds; about 1,000 (0.32%) were called active. How the calls were made is not given here. Not all results are given here. Entries with a potency or affinity are not part of this list.

The term inhibition denotes the relative decrease from the control value, in per cent.

A short description of this experiment: Inhibition of PhoP regulon, Salmonella typhi GFP reporter cells, confirmation, 4 h (AID 1850).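 Further: 0% = induced wells with vehicle and 100% = uninduced wells.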 Conditions: Salmonella Typhi PhoP-promoter GFP reporter, fluorescence, at 50 µM, active compounds read high.
Consider `COc1ccc(C(OCC(O)CN(C)C2CCCCC2)c2ccc(OC)cc2)cc1` (centres undefined), for which the inhibition was -25.4% (inactive).

In the case of `O=C(N/N=C/c1ccc(-c2ccc([N+](=O)[O-])cc2)o1)C(O)c1ccccc1` (centres undefined), the inhibition is -3.63% (inactive). Regarding `O=C(N/N=C/c1ccc(Cl)s1)C(O)c1ccccc1` (centres undefined), the inhibition is -6.88% (inactive).

As for `O=C(N/N=C/c1ccc([N+](=O)[O-])s1)c1ccccc1`, the inhibition was 6.9% (inactive). Then `O=C(N/N=C/c1ccc(Br)s1)c1ccccc1[N+](=O)[O-]`, with -8.63% (inactive); and `Cc1ccc(NC(C)C(=O)N/N=C/c2ccc([N+](=O)[O-])s2)cc1` (centres undefined), with -1.13% (inactive); and `Cc1cc(C(=O)N/N=C/c2ccc([N+](=O)[O-])s2)c2ccccc2n1`, with 4.3% (inactive). For the molecule `Cc1ccc(/C=N/NC(=O)C(O)c2ccccc2)o1` (centres undefined), the inhibition was 1.91% (inactive). For `O=C(N/N=C/c1ccc([N+](=O)[O-])s1)c1cccc(Br)c1`, the inhibition was -0.18% (inactive). With `O=C(c1cc2ccccc2cc1O)N1CCN(c2ccc([N+](=O)[O-])cc2)CC1`, the inhibition is 6.8% (inactive). Turning to `O=C(NCCCSc1ccccc1)c1ccc(=O)[nH]c1`, the inhibition is -9.17% (inactive). Then `C=CCc1cc(Cl)ccc1OCCN1CC(C)OC(C)C1` (centres undefined), with -16% (inactive).

For the molecule `Cn1c(-c2cccc([N+](=O)[O-])c2)cnc1NCc1ccc(C#N)cc1`, the inhibition is -3.32% (inactive). Then `CC1(C)Cc2c(sc3c2c(N)nc(=S)n3Cc2ccccc2)CO1`, with -10.9% (inactive); and `O=C(NCCC1=CCCCC1)c1cc(S(=O)(=O)N2CCOCC2)ccc1Cl`, with -3.59% (inactive). The value for `Cc1ccc(S(=O)(=O)Nc2cc(C(=O)N3CCC4(CC3)OCCO4)ccc2N2CCCCC2)cc1` was 3.06% (inactive).

As to `Cc1nc(SCC(=O)Nc2cc(Cl)ccc2[N+](=O)[O-])nc(C)c1C`, the inhibition was 1.39% (inactive). The value for `O=C(CSc1nc2ccccc2[nH]1)N1CCN(C(=O)c2ccco2)CC1` was -8.53% (inactive); that for `CCOc1ccc(CN=C(N)N=C(N)N)cc1Cl` was 20% (inactive); that for `CCCOc1ccc(CCCN=C(N)N)cc1Cl` was 22.8% (inactive).

`CCOc1ccc(CSC(=N)N)cc1Cl`: the inhibition was 20.5% (inactive). As for `CCOc1ccc(CSC(=N)N)cc1[N+](=O)[O-]`, the inhibition was -0.03% (inactive). The value for `COc1ccc(CSC(=N)N)cc1[N+](=O)[O-]` was -11.2% (inactive). Consider `CCCCOc1ccc(CSCCN)cc1Cl`, for which the inhibition is 12% (inactive). The value for `CCCCOc1ccc(CSC2=NCCN2)cc1[N+](=O)[O-]` was 7.52% (inactive). Then `CCCOc1ccc(CSC2=NCCN2)cc1[N+](=O)[O-]`, with 23.3% (inactive); and `Cc1cc(C(=O)Cn2nc(C(=O)O)c3ccccc3c2=O)c(C)n1-c1ccc(OC(F)F)cc1`, with -17.2% (inactive); and `CCOC(=O)c1ccc(NC(=O)N2CCOCC2)cc1`, with 9.07% (inactive).

With `O=C(CCN1C(=O)C2CC=C(Cl)CC2C1=O)N1CCCCC1` (centres undefined), the inhibition is 4.62% (inactive). Then `O=C1c2ccccc2-c2nc3ccccc3n21`, with -6.73% (inactive) and -7.55% (inactive). Consider `CCCOc1ccc(Br)cc1CSC(=N)N`, for which the inhibition is 20.4% (inactive). For the molecule `CCOc1ccc(Br)cc1CSC(=N)N`, the inhibition was -6.33% (inactive). The value for `O=C(CN1C(=O)NC2(CCCC2)C1=O)Nc1ccc(S(=O)(=O)N2CCOCC2)cc1` was -0.54% (inactive); that for `Cc1ccc(Nc2nc(N)c([N+](=O)[O-])c(NCCO)n2)cc1C` was 13.6% (inactive). Then `OCCNc1nc(Nc2ccccc2)nc(Nc2ccccc2)n1`, with -3.62% (inactive); and `OCCNc1nc(Nc2ccccc2Cl)nc(N2CCCC2)n1`, with -6.06% (inactive); and `OCCNc1nc(NCc2ccccc2)c2ccccc2n1`, with -4.21% (inactive).

In the case of `OCCNc1nc(Nc2ccc(O)cc2)nc2ccccc12`, the inhibition is 1.07% (inactive). The value for `Cc1cc(NCCO)c2ccccc2n1` was -12.1% (inactive); that for `O=C(NCCO)c1nc(NCCO)c2ccccc2n1` was -2.84% (inactive).

In the case of `OCCNc1nc(-c2ccccc2)nc2ccccc12`, the inhibition is 16% (inactive). The value for `O=C(CSc1ccc2c(c1)OCCO2)NCc1ccccc1` was 6.58% (inactive); that for `CC(Sc1nnc(Nc2ccccc2)s1)C(=O)NC1CCCc2ccccc21` (centres undefined) was 9.25% (inactive); that for `O=C(COc1ccc(Br)cc1)N(CCO)CCO` was -3.36% (inactive). Take `O=P(O)(Oc1ccccc1)OC(c1ccccc1)C(F)(F)C(F)(F)F` (centres undefined): the inhibition was 5.37% (inactive).

In the case of `O=C(NCCNS(=O)(=O)c1ccc(Cl)cc1)c1cc(OCC(F)(F)F)ccc1OCC(F)(F)F`, the inhibition was 0.75% (inactive). `c1coc(-c2cc(C3CCNCC3)[nH]n2)c1`: the inhibition is 10.6% (inactive). Then `CC(Oc1ccccc1)C(=O)N=C1SC2CS(=O)(=O)CC2N1Cc1ccc(F)cc1` (centres undefined), with 2.75% (inactive); and `COc1cc(C(=O)OCC(=O)NCc2ccc(F)cc2)cc(NC(=O)c2cccs2)c1OC`, with 12.9% (inactive). The value for `COCCN(Cc1cc2cc3c(cc2nc1Cl)OCO3)C(=O)c1ccc(C)cc1` was -6.89% (inactive); that for `CCc1ccc(CN2C(=O)c3ccccc3C2C(=O)NCc2cccnc2)cc1` (centres undefined) was -8.38% (inactive); that for `COc1ccc(OC)c(Nc2nc(NCCO)c3ccccc3n2)c1` was -0.87% (inactive). Regarding `OCCNc1nc(Nc2cccc(O)c2)nc2ccccc12`, the inhibition is -3.51% (inactive). Then `CN1N=C(C(=O)Nc2ccc3c(c2)CCC3)CCC1=O`, with -2.98% (inactive); and `COc1cccc(COc2ncnc3sccc23)c1`, with 3.57% (inactive); and `O=C(O)c1oc2ccccc2c1CN1CCN(c2ccccc2)CC1`, with -0.62% (inactive). Regarding `COc1ccc(OCC(=O)Nn2c(-c3cccc(OC)c3)nc3ccccc3c2=O)cc1`, the inhibition was -2.54% (inactive).

`COCCCn1c(SCC(=O)NC2CCCC2)nnc1-c1cccs1`: the inhibition was 7.9% (inactive). Take `Nc1ccccc1C(=O)NNC(=O)C(=O)/C=C(\O)c1ccccc1`: the inhibition was 3.15% (inactive). Then `COc1ccc(/C(O)=C/C(=O)C(=O)NNC(=O)c2ccccc2)cc1`, with 12.4% (inactive); and `COc1ccc(-c2nnc(OC)c3ccccc23)cc1`, with -2.2% (inactive); and `O=C(O)C1=C[C@H](c2csc3ccccc23)C[C@H](OCc2ccc(CO)cc2)O1`, with 17.9% (inactive). Then `NS(=O)(=O)c1ccc(CCNC(=O)C2CCCO2)cc1` (centres undefined), with -6.93% (inactive); and `CC(C)N1C(=O)/C(=C\c2nc3ccccc3c(=O)n2-c2ccccc2)c2ccccc21`, with -1.3% (inactive); and `COc1cc(C(C[N+](=O)[O-])c2c(N)n(C)c(=O)n(C)c2=O)ccc1O` (centres undefined), with -9.41% (inactive). In the case of `Cn1c(N)c(C(C[N+](=O)[O-])c2ccccc2Cl)c(=O)n(C)c1=O` (centres undefined), the inhibition is 16% (inactive).

Consider `Cc1c(CCC(=O)NCCCn2ccnc2)c(=O)oc2c(C)c3oc4c(c3cc12)CCCC4`, for which the inhibition is 2.2% (inactive). Then `Cc1ccccc1S(=O)(=O)Cc1ccc(C(=O)O)o1`, with -5.44% (inactive); and `Cn1c(NC2CCCCC2)cc(=O)n(C)c1=O`, with -41.1% (inactive). Then `Cc1cc(C)cc(Nc2cc(=O)n(C3CCCCC3)c(=O)[nH]2)c1`, with 3.88% (inactive). As for `O=C(O)c1ccccc1NCc1cccs1`, the inhibition is -6.17% (inactive).

For the molecule `O=C(NNc1c2ccccc2nc2ccccc12)c1ccccc1Cl`, the inhibition is 5.14% (inactive).

In the case of `Cc1cc(C(=O)Cn2nc(C(=O)O)c3ccccc3c2=O)c(C)n1CC(F)(F)F`, the inhibition was -16% (inactive). The value for `O=C(NNC(=O)C1CC=CCC1)c1cccc(Br)c1` (centres undefined) was 5.92% (inactive).

In the case of `CCOc1cc(CN2CCc3c([nH]c4ccccc34)C2)ccc1OC`, the inhibition is -1.33% (inactive). The value for `CCCCCc1ccc(CC(=O)O)cc1` was 7.27% (inactive); that for `CCCCCCNC(=O)C(=O)NCCc1ccc(Cl)cc1` was -2.68% (inactive); that for `Cc1[nH]c2ccccc2c1C(=O)CN1C(=O)C(=O)N(Cc2ccco2)C1=O` was -2.82% (inactive). For the molecule `CN(Cc1ccccc1)CC(O)COc1ccc(CNCc2cccnc2)cc1` (centres undefined), the inhibition is 6.07% (inactive). The value for `CN(Cc1ccccc1)CC(O)COc1ccc(CNCc2cc3ccccc3s2)cc1` (centres undefined) was 5.91% (inactive); that for `COc1ccc(OC(C)C(=O)NCc2cccnc2)cc1` (centres undefined) was -6.99% (inactive); that for `O=C(Nc1ccc(Cl)c(Cl)c1)c1ccccc1` was -28.6% (inactive). The value for `O=C(Nc1cccc(Cl)c1)c1ccccc1` was -1.86% (inactive). With `COc1cc(C)ccc1N(CCCN1C(=O)c2cccc3cccc(c23)C1=O)C(=O)c1cccs1`, the inhibition is -7.11% (inactive). The value for `O=C1c2ccccc2NC(c2ccccc2O)N1c1ccc(F)cc1` (centres undefined) was -11.4% (inactive); that for `CC1(C)Cc2c(cnn2-c2cccc(F)c2)C(NC(=O)c2ccc(=O)[nH]n2)C1` (centres undefined) was 2.67% (inactive); that for `O=C(CCN1C(=O)c2ccccc2C1=O)Nn1cnnc1` was -10.1% (inactive).

As for `CC(=O)c1ccc(NC(=O)C2CCCN2S(=O)(=O)c2ccc(F)cc2)cc1` (centres undefined), the inhibition was 0.38% (inactive).

Turning to `O=S1(=O)CCOC[C@H](c2ccccc2)N1Cc1cccc(Cl)c1`, the inhibition was 9.33% (inactive). The value for `CCCCOc1ccc(C)cc1CN(CCO)CCO` was -0.81% (inactive); that for `C=CCc1cc(C)ccc1OCCCC(C(=O)OCC)C(=O)OCC` was -4.53% (inactive); that for `Cc1cc(NC(=O)c2cccs2)n(-c2ccccc2)n1` was -5.58% (inactive). Take `O=C(O)c1cn(-c2ccc(F)cc2)c(=O)c2ccccc12`: the inhibition is -6.8% (inactive). The value for `CCOC(=O)c1cn(-c2ccc([N+](=O)[O-])cc2)c2cc(Cl)c([N+](=O)[O-])cc2c1=O` was -25.3% (inactive); that for `CNC(=O)C(=O)NCC1OCCN1S(=O)(=O)c1ccc([N+](=O)[O-])cc1` (centres undefined) was 0.4% (inactive); that for `CC(=O)c1c(C)[nH]c(C(=O)COC(=O)c2ccc3c(=O)n4c(nc3c2)CCC4)c1C` was -1.34% (inactive).

For `CCn1nnc(NC(=O)c2ccc(Br)o2)n1`, the inhibition is 3.35% (inactive). As to `O=C(Nc1ccc(Cc2ccncc2)cc1)c1ccc(Br)o1`, the inhibition is 7.97% (inactive). The value for `CCn1nnc(NC(=O)c2ccc(-c3ccccc3[N+](=O)[O-])o2)n1` was 11.3% (inactive); that for `Cc1cccc(NC(=O)c2ccc([N+](=O)[O-])o2)c1C` was -7.49% (inactive). The value for `Cc1ccccc1NC(=O)c1ccc([N+](=O)[O-])o1` was 11.6% (inactive); that for `O=C(Nc1c(Cl)ccc2nsnc12)c1ccco1` was -5.33% (inactive); that for `Cc1ccc2nsnc2c1NC(=O)c1ccc([N+](=O)[O-])o1` was 1.72% (inactive). Then `CC(=O)c1ccc(NC(=O)c2ccc([N+](=O)[O-])o2)cc1`, with 10.8% (inactive).
